The record followed here is PubChem BioAssay AID2284364 (EPA ToxCast).

Where “and” joins values, the source holds several entries; their conditions need not be identical. Equal entries are not always repeated. Calls of active or inactive are those of the source. Rule for the calls: active = hit-call score of the fitted dose curve at least 0.9, where 1 is the maximum; inactive = score below 0.9.

A word on the AC50: it is the concentration at which the activity in the assay is half-maximal.

Sequence of Peroxisome proliferator-activated receptor gamma (Homo sapiens) (P37231 whole entry, looked up): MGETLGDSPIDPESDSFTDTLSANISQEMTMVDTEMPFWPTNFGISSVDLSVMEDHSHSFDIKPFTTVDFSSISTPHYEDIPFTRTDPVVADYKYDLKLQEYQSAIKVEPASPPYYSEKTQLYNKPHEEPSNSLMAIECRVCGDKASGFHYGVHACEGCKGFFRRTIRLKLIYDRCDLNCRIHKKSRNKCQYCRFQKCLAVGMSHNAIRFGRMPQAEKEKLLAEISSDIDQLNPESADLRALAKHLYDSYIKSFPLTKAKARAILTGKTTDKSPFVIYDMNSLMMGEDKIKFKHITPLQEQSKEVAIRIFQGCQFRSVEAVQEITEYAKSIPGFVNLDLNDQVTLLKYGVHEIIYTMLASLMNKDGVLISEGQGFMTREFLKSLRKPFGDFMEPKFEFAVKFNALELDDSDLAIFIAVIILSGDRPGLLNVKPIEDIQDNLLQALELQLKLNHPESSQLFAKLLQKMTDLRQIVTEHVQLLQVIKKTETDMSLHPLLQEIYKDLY

This experiment deals with Peroxisome proliferator-activated receptor gamma (Homo sapiens) (UniProt P37231). Kind of experiment: ERF_US_NR_hPPARG: Eurofins (ERF) Nuclear Receptor (NR) Cell Based Protein-Protein Interaction LeadHunter Assay for human Peroxisome Proliferator-activated Receptor-gamma (PPARg) Agonism. On the procedure:
ERF_US_NR_hPPARG is a cell-based, single-readout assay that uses extracted gene-proteins in a cell-line assay. Measurements were taken 5 hours after chemical dosing in a 384-well plate. See PPARgamma Human NHR Cell Based Agonist Protein-Protein Interaction Assay, DiscoverX.ERF_US_NR_hPPARG is an assay component calculated from the ERF_US_NR_hPPARG assay. It is designed to measure […] using a type of binding reporter as detected by scintillation counting with radiometry technology.Data from the assay component ERF_US_NR_hPPARG was analyzed at the assay endpoint, ERF_US_NR_hPPARG, in the positive analysis fitting direction relative to DMSO as the negative control and baseline of activity. Using a type of binding reporter, gain-of-signal activity can be used to understand changes in binding as they relate to gene PPARG. To generalize the intended target to other relatable targets, this assay endpoint is annotated to the nuclear receptor intended target family, where the subfamily is non-steroidal.
Cells were seeded in a total volume of 20 uL into white walled, 384-well microplates and incubated at 37C overnight prior to testing.Briefly, intermediate dilution of sample stocks was performed to generate 5X sample in assay buffer. 5 uL of 5X sample was added to cells and incubated at 37C for 300 minutes. Final assay vehicle concentration was 1%. The results are expressed as a percent efficacy of the control ligand.
With `O=C(CC(=O)C(F)(F)C(F)(F)C(F)(F)F)c1cccs1`, the AC50 was 21.7 µM (active) and 23.7 µM (active).
On to `O=C(O)CCC(F)(F)C(F)(F)C(F)(F)F`, for which the outcome was inactive.
Consider `NC(=O)c1nc(-c2cccc(-c3cc(F)ccc3OCC(F)(F)C(F)(F)F)c2)n[nH]1`, for which the molecule was called inactive.
